The panel holds about 83,000 compounds, 20% with a hit somewhere; the sample as a whole holds those more often.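 Growth was measured after 48 h exposure to one concentration of compound in 96-well plates. Values under 10 count as active.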 Unmarked numbers belong to inactive results. Activity calls are given as the source filed them.
Key:
Experiment in all cases: NCI-60 one-dose screen, 48 h (100 = growth as untreated, 0 = no growth, -100 = all killed)
Conditions in all cases: 10 µM unless noted
SR leukemia = system: SR leukemia
RPMI-8226 leukemia = system: RPMI-8226 leukemia
OVCAR-8 ovarian = system: OVCAR-8 ovarian
OVCAR-5 ovarian = system: OVCAR-5 ovarian
OVCAR-4 ovarian = system: OVCAR-4 ovarian
SK-OV-3 ovarian = system: SK-OV-3 ovarian
IGROV1 ovarian = system: IGROV1 ovarian
OVCAR-3 ovarian = system: OVCAR-3 ovarian
HS 578T breast = system: HS 578T breast
NCI/ADR-RES ovarian = system: NCI/ADR-RES ovarian
T-47D breast = system: T-47D breast
BT-549 breast = system: BT-549 breast
MDA-MB-435 melanoma = system: MDA-MB-435 melanoma
SW-620 colon = system: SW-620 colon
MCF7 breast = system: MCF7 breast
HCT-116 colon = system: HCT-116 colon
HCC-2998 colon = system: HCC-2998 colon
KM12 colon = system: KM12 colon

| SMILES | growth (SR leukemia) | growth (RPMI-8226 leukemia) | growth (OVCAR-8 ovarian) | growth (OVCAR-5 ovarian) | growth (OVCAR-4 ovarian) | growth (SK-OV-3 ovarian) | growth (IGROV1 ovarian) | growth (OVCAR-3 ovarian) | growth (HS 578T breast) | growth (NCI/ADR-RES ovarian) | growth (T-47D breast) | growth (BT-549 breast) | growth (MDA-MB-435 melanoma) | growth (SW-620 colon) | growth (MCF7 breast) | growth (HCT-116 colon) | growth (HCC-2998 colon) | growth (KM12 colon) |
| --- | --- | --- | --- | --- | --- | --- | --- | --- | --- | --- | --- | --- | --- | --- | --- | --- | --- | --- |
| O[C@@H](c1cc(C(F)(F)F)nc2c(C(F)(F)F)cccc12)[C@H]1CCCCN1 | 8.64% (active) | 68.9% | 76.7% | 77.7% | 62.6% | 82.7% | 51.7% | 63.1% | 58.2% | 61.9% | 43.1% | 66.1% | 73.1% | 73.7% | 36.3% | 36.1% | 80.5% | 50.1% |
| CC1=NN(c2ccc(Cl)cc2)CC1(C)N=O (stereo unspecified) | 33% | 89.3% | 88.2% | 126% | 77.3% | 114% | 103% | 62.1% | 82.9% | 94.4% | 60.8% | 86.1% | 48.5% | 43.7% | 29.7% | 30.9% | 102% | 99.5% |
| O=C(Nc1ccccc1O)c1ccccc1Nc1ccnc(C(F)(F)F)c1 | 76% | 56.5% | 100% | 99.9% | 95.8% | 100% | 79.5% | 97.6% | 96.4% | 90.7% | 88.4% | 112% | 115% | 102% | 83.4% | 84.2% | 107% | 102% |
| CS(=O)(=O)Nc1cncc(-c2ccc3ncnc(Nc4ccc(F)c(Cl)c4)c3c2)c1 | 23.3% | 15.7% | 47.1% | 33.3% | 63.4% | -0.027% (active) | -17.2% (active) | 22.1% | 3.01% (active) | 84% | -9.57% (active) | 32.4% | 49% | 43.1% | 13.1% | 19.6% | 66% | 59.4% |
| Cn1c(O)c(C(/C=C/c2ccccc2)=Nc2ccccc2N)c(=O)n(C)c1=O | -19.7% (active) | 58.7% | 107% | 83.4% | 101% | 110% | 77.4% | 105% | 110% | 96.5% | 85.5% | 121% | 95.5% | 106% | 99% | 56.7% | 90% | 107% |
| Cc1[nH]c(C(=O)Nc2ccc(C(N)=O)cc2NC(C)C)c(Cl)c1Cl | 103% | 87.8% | 92.4% | 104% | 92.4% | 113% | 85.1% | 96.3% | 82.6% | 88.2% | 82.6% | 93% | 101% | 96.1% | 92% | 81% | 108% | 98.9% |
| COC(=O)C1=C(C(=O)Nc2cccnc2)C2OC1(C(Cc1ccccc1)Oc1ccccc1)C1OC21 (stereo unspecified) | -23.7% (active) | -11.8% (active) | 86.4% | 79.7% | 75% | 98.3% | 77.7% | -53.5% (active) | 101% | 103% | -46.7% (active) | 61.5% | 77.8% | -64.9% (active) | 24.9% | -46.3% (active) | 105% | 96.8% |
| CN(CCC#N)c1ccc(/C=C2\NC(=O)NC2=O)cc1 | 102% | 110% | 111% | 98.7% | 102% | 105% | 105% | 121% | 88.8% | 93.2% | 112% | 51.4% | 93.1% | 99.8% | 102% | 91.2% | 96.7% | 101% |
| C#Cc1cccc(Nc2nc3ccc([N+](=O)[O-])cc3nc2Nc2cccc(C#C)c2)c1 | -22.1% (active) | -21.7% (active) | -23.3% (active) | -17.6% (active) | -43.7% (active) | -84.9% (active) | -29% (active) | -67.4% (active) | -19.1% (active) | -9.97% (active) | -36.1% (active) | -59.3% (active) | -78% (active) | -64.2% (active) | -12.6% (active) | -94.7% (active) | -80.8% (active) | -77.9% (active) |
| COc1ccc(-c2cc(-c3cc(OC)c(OC)c(OC)c3)c(C#N)c(=O)n2CCCCCC(=O)NO)cc1 | 78.2% | 72.8% | 87% | 108% | 100% | 122% | 101% | 101% | 85.2% | 96.1% | 71.7% | 99.5% | 98.2% | 101% | 89% | 88% | 110% | 93.4% |
| N#C/C(=C\c1ccc(-c2ccc(Cl)cc2)o1)c1ccc(Cl)cc1 | 59.6% | 44.8% | 58.4% | 68.1% | -14.1% (active) | 75.5% | 23.6% | 56.4% | 29.8% | 60% | 51.2% | 79.5% | 85.1% | 66.2% | 62.1% | 12.7% | 96.4% | 88.9% |
| CCOC(=O)c1n[nH]n2c1nc(=O)c1cnn(C)c12 | 85.3% | 101% | 102% | 112% | 102% | 101% | 108% | 101% | 105% | 103% | 96.5% | 133% | 105% | 108% | 92.8% | 114% | 100% | 95.7% |
| O=C(O)C1CN(c2cccc(Cl)c2)N(c2cccc(Cl)c2)C1=O (stereo unspecified) | 85% | 107% | 93.2% | 75.3% | 96% | 88.9% | 89.8% | 87.1% | 91% | 93.9% | 88.9% | 101% | 94.2% | 97.8% | 91.8% | 97.4% | 103% | 81.3% |
| CC(C)c1ccc(-n2c(=S)[nH]c3sc4c(c3c2=O)CCC(=O)C4)cc1 | 50% | 15.9% | 49.9% | 68.2% | 46.5% | 84.3% | 63.1% | 53% | 32.4% | 44% | 11.7% | 26.3% | 91.8% | 48.5% | 85.4% | 53.5% | 40.1% | 18.6% |
| COc1ccc(OC)c(-c2cn3nc(-c4c[nH]c5ccc(Br)cc45)sc3n2)c1 | 22.1% | 79.3% | 25.6% | 47.9% | -21.3% (active) | 80.8% | 40.6% | 60% | 43.7% | 32.1% | 35.2% | 76.2% | 24% | -3.33% (active) | 12.5% | 13.2% | 27.2% | 11% |
| N#Cc1nc2c(S(=O)(=O)c3ccccc3)c(N)n(Cc3cccnc3)c2nc1C#N | 36.1% | 99.2% | 70.9% | 96.5% | 92.4% | 76.9% | 46.1% | 73.4% | 59.5% | 94.6% | 58.6% | 65.4% | 94.9% | 77.7% | 91.3% | 98.2% | 104% | 102% |
| CCN(CC)c1ccc(/C=N\NC(=O)c2cccc(Nc3ccnc(C(F)(F)F)c3)c2)c(O)c1 | 131% | 6.52% (active) | 37.3% | 48.6% | 18.8% | 19.5% | 79.9% | 30.9% | 57.8% | 29.4% | 15.1% | 28.8% | 15.4% | 35.4% | 16.1% | 26.5% | 60.1% | 23% |

— PubChem BioAssay (NCI)
